Only some compounds are listed: those with a hit (about 17% of all), similar ones and a draw of the others.
DT40 TDP1 CPT – qHTS for Inhibitors of human tyrosyl-DNA phosphodiesterase 1 (TDP1): qHTS in cells in presence of CPT | chicken DT40 Tdp1-/-;hTDP1 cells + 20 nM CPT, ATP luminescence, 48 h | Potency, µM (doses to about 46.2 µM), usual class: inhibitors | actives 12% (n = 420,000); note: nearly all actives have a fitted effect of over 55% in size
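Cell growth measured by CellTiter-Glo luminescence after a minimum 48 h, 37 C compound exposure with 20 nM CPT in Tdp1-knockout DT40 cells stably expressing hTDP1, seeded 400/well; qHTS titration format.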
TDP1 inh – qHTS Assay for Inhibitors of Tyrosyl-DNA Phosphodiesterase (TDP1); Tyrosyl-DNA phosphodiesterase 1 (Homo sapiens), Q9NUW8; recombinant TDP1, AlphaScreen DNA substrate cleavage; Potency, µM (doses to about 130 µM), actives largely listed as inhibitors; actives 0.28% (n = 350,000); AID 485290, 2010; note: nearly all actives have a fitted effect of over 40% in size
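E. coli-derived human Tdp1, 1 nM final. Cpd preinc 15 min RT; substrate 15 nM final, 5 min RT; AS bead mix 10 ug/ml final, 10 min RT. Signal loss = tyrosine-FITC cleavage. No-enzyme wells = max signal.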
ClpP mod – qHTS Assay for Activators of ClpP. purified B. subtilis ClpP, FRET peptide cleavage, 20 min. Potency, µM (titrated, usually from 57.5 µM). actives 1.9% (n = 340,000). AID 651965, 2013; active = well fitted falling curve with a large enough effect; inconclusive = small, poorly fitted or top-dose-only effect; inactive = no such curve, though single readings can be large or run the other way; note: the source files actives as falling curves though it sought activators and does not explain the sign; nearly all actives have a fitted effect of over 65% in size
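FRET quenching reversal measured ClpP activation: 10 microg/mL B. subtilis ClpP at pH 8 with the FRET-FV decapeptide, read at 430 nm after 320 nm excitation. The 20-min minus 0-min signal was scaled between DMSO/no-enzyme wells and ADEP (5.8 microM final).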
TDP1 cell noCPT – qHTS for Inhibitors of human tyrosyl-DNA phosphodiesterase 1 (TDP1): qHTS in cells in absence of CPT; DT40 Tdp1-/- hTDP1 cells, no CPT, ATP luminescence, 48 h; Potency, µM (doses to about 46.2 µM), hits mostly inhibitors; actives 15% (n = 420,000); note: nearly all actives have a fitted effect of over 55% in size
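Seeded 400 DT40-hTDP1 cells/well (vehicle DMSO, no 20 nM CPT); pinned compounds; ≥48 hr at 37 °C; CellTiter-Glo luminescence as viability measure.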
Numbers stand for hits; i = inactive; ? = inconclusive; nt = not tested or not shown; [ ] = dose if it differs, or a comment. Unless noted, calls come from the whole dose curve; as a rule, active = well fitted curve in the direction sought with a large enough effect; inconclusive = small, poorly fitted or top-dose-only effect, or another doubt; inactive = no such curve, though single readings can be large; an effect the other way counts as inactive or inconclusive.

SMILES	DT40 TDP1 CPT	TDP1 inh	ClpP mod	TDP1 cell noCPT
Cc1ccc(C)c(CN2C(=O)c3ccccc3S(=O)(=O)c3ccc(C(=O)N4CCN(c5ccccc5)CC4)cc32)c1	i	i	i	i
Cc1ccc(C(=O)Nc2ccc3oc(-c4cc(Br)ccc4Cl)nc3c2)cc1	23µM	i[2.28 µM]	?	?
COC(=O)C1=C(O)/C(=C\c2ccc(CNC(=O)C(=O)Nc3ccc(C)cc3)o2)N=C1C	?	i	i	?
O=C(c1cc(C2CC2)nn1-c1ccccc1)N1CCN(c2ccc(O)cc2)CC1	?	i	i	?
CCCCn1c(SCC(=O)NCc2ccco2)nc2ccc(N3CCOCC3)cc2c1=O	?	i	i	?
CCC1Sc2ccc(S(=O)(=O)Nc3ccc(OC)c(OC)c3)cc2NC1=O (stereo unspecified)	21µM	i	nt	8.2µM
Cc1cccc(C)c1NC(=O)COC(=O)C1CC(=O)N(Cc2ccccc2)C1 (stereo unspecified)	i	i	i	i
COc1ccc(NC(=O)CCCn2c(=O)c3cccn3c3ccccc32)c(OC)c1	13µM	i	i	10µM
COc1ccc(NC(=S)Nc2ccc3c(c2)c(=O)n(C)n3-c2ccccc2)cc1	?	nt	i	?
CC1CN(C(=O)c2ccc(COc3ccc(C(C)C)cc3)o2)CC(C)O1 (stereo unspecified)	16µM	i	i	21µM
Cc1cc(Cl)ccc1NS(=O)(=O)c1ccc2c(c1)CC(C)N2C(=O)C1CCC1 (stereo unspecified)	18µM	i	i	16µM
CC(C)(C)c1ccc(C(=O)Nc2ccc(C(=O)N3CCOCC3)cc2)cc1	23µM	i	?	21µM
COc1ccccc1NC(=O)c1oc2ccccc2c1NC(=O)C1CCCCC1	i	i	i	?
CCN(CC(=O)Nc1c(F)cccc1F)C(=O)C1(c2ccccc2)CC1	i	i	i	i
CCn1cc(C(=O)NCc2ccc(Cl)cc2)c(=O)c2cc(S(=O)(=O)N3CCOCC3)ccc21	20.6µM	i	i	23.1µM
CCOC(=O)C1(Cc2cccc(OC)c2)CCN(C/C=C/c2ccccc2)CC1	16µM	i	nt	18µM
COCCn1c(SCC(=O)c2ccc(F)cc2)nc2cc(C(=O)NC3CCCC3)ccc2c1=O	i	i	i	i
CN(C)c1ccc(C(=O)c2ccc(O)cc2O)cc1	?	i	i	?
COCCCN1C(=O)C(=O)/C(=C(/O)c2ccc(S(=O)(=O)N3CCOCC3)cc2)C1c1cccc(Cl)c1 (stereo unspecified)	i	i	nt	i
COC(=O)c1ccccc1NC(=O)Nc1cccc(C)n1	i	i	i	i
Cc1cc(C)cc(Nc2cc(C)nc3nc(-c4ccco4)nn23)c1	16.4µM	i	i	9.2µM
CO[C@@H]1CN(C)C(=O)c2cc(NC(=O)NC3CCCCC3)ccc2OC[C@@H](C)N(CC2CCOCC2)C[C@@H]1C	?	nt	i	?
COc1ccc(N(C)C(=O)CCC(=O)Nc2ccc3nc(N4CCOCC4)cc(C)c3c2)c(OC)c1	?	i	28µM	16µM
Cc1ccc(NC(=O)N(Cc2c[nH]c3ccccc23)C2CCCCCC2)cc1C	7.3µM	i	i	8.2µM
O=C(Nc1ccc(-c2nc3cc(Cl)ccc3o2)cc1)c1cc(Br)ccc1Cl	?	i[12.3 µM]	28µM	?
SMILES	DT40 TDP1 CPT	TDP1 inh	ClpP mod	TDP1 cell noCPT
Cc1ccc2oc3c(c(=O)c2c1)C(c1ccccc1F)N(CCCN(C)C)C3=O (stereo unspecified)	i	i	i	i
c1cc2c(c(NCc3ccncc3)c1)CCCC2	11.6µM	i	i	11.6µM
CC(=NNC(=O)c1ccncc1)c1cccc(Br)c1	i	nt	nt	i
O=C(CNc1cccc2ccccc12)N/N=C/c1ccc[nH]1	i	i	nt	i
CCOc1ccc(N2CC(C(=O)Nc3nnc(C4CCCCC4)s3)CC2=O)cc1 (stereo unspecified)	?	i[0.0935 µM]	i	?
COc1cc(-c2cc3nc(NCCc4ccc(S(N)(=O)=O)cc4)ccn3n2)cc(OC)c1OC	23µM	nt	i	21µM
